PubChem BioAssay (Tox21)
Unmarked numbers belong to inactive results. Entries that show only a call come without a potency. Activity calls are given as the source filed them. Calls follow the shape of the full dose curve.

The compounds below were run against Muscarinic acetylcholine receptor M1 (Homo sapiens) (UniProt P11229) (assay: Cholinergic receptor muscarinic 1 (CHRM1) small molecule agonists, cell-based qHTS assay (AID 1963589; also: nearly all actives have a fitted effect of over 35% in size)). Settings: CHRM1-CHO cells, agonist mode, calcium flux fluorescence; series mostly up to 76.8 µM.
From the text: National Center for Advancing Translational Sciences [NCATS]
Division of Preclinical Innovation [DPI]
U.S. Environmental Protection Agency [EPA]
National Institutes of Environmental Health Sciences [NIEHS]
National Toxicology Program [NTP]
U.S. Food and Drug Administration [FDA]
The CHRM1 is a muscarinic receptor. This receptor plays a crucial role in learning and memory processes and has long been identified as a promising therapeutic target for the improvement of cognitive decline in Alzheimer's disease (AD). The CHRM1-CHO cell line stably expressing human muscarinic acetylcholine receptor M1 (CHRM1) can be used for screening agonists and antagonists of interactions between CHRM1 and its ligands. The CHRM1-CHO Calcium Flux Assay is a homogeneous fluorescence-based assay for detecting the intracellular calcium level using FDSS kinetic plate reader system.
CHRM1-CHO cells were dispensed at 1000 cells/3uL/well in 1536-well black-clear bottom plates using a Multidrop Dispenser. After the assay plates were incubated at a 37 C/5% CO2 incubator for 18 h, 3 uL of Dye Loading Buffer was transferred to the assay plate by a Flying Reagent Dispenser. The assay plates were incubated at 37 C for 1h. For agonist mode, 23 nL of compounds dissolved in DMSO, positive controls or DMSO only was transferred to the assay plate by a pin tool. […] Each test compound was measured at 15 concentrations in three independent runs.
Potency is read from the fitted curve at half-maximal effect.

Chain of Muscarinic acetylcholine receptor M1 (Homo sapiens) (P11229 whole entry, looked up): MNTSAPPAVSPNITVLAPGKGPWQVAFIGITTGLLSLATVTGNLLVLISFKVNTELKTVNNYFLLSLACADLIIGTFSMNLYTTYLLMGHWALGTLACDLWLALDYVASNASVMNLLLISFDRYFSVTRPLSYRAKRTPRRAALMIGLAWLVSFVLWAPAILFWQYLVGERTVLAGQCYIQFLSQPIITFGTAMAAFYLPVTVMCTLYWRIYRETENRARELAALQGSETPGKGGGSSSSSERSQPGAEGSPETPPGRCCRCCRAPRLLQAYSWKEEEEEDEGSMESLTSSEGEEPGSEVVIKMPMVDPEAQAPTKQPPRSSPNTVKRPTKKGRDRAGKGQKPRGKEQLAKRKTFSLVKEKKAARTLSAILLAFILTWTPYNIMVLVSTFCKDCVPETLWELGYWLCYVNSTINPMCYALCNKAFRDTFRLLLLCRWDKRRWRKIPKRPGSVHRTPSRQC

How did the Potency turn out when `C=Cc1ccncc1` was run?
The Potency was “inactive”.

With `Cc1cccc(OCC(O)CNC(C)(C)C)c1C` (stereo not given) as the compound, how does the Potency read?
The Potency was “inactive”.

Which Potency does the source give for `CC1=NN(c2ccc(S(=O)(=O)O)cc2)C(=O)C1N=Nc1ccccc1` (stereo not given) here?
Its Potency is “inactive”.

How did the Potency turn out when `CCCCCCC#CC(=O)OC` was run?
Its Potency is “inactive”.

With `CCCCC(CC)CNCC(CC)CCCC` (stereo not given) as the compound, how does the Potency read?
Its Potency is “inactive”.

How did the Potency turn out when `CC(COc1ccc(C(C)(C)C)cc1)OS(=O)OCCCl` (stereo not given) was run?
Its Potency is “inactive”.

For `N[C@@H](Cc1ccc(O)cc1)C(=O)O`, which activation is on record?
Its activation is 0.14% [at 6.97 µM].

How did the Potency turn out when `COc1cc(NS(=O)(=O)c2ccc(N)cc2)nc(C)n1` was run?
The Potency was “inactive”.

`CCCCNCCCC` was tested. Which Potency did it give?
The Potency was “inactive”.

With `O=C(CC(=O)C(F)(F)F)c1ccccc1` as the compound, how does the Potency read?
The Potency was “inactive”.

For `CCOc1ccc(NC(C)=O)cc1N`, which Potency is on record?
The Potency was “inactive”.

`Cc1cccc(O)c1N` was tested. Which Potency did it give?
Its Potency is “inactive”.

Which Potency does the source give for `Cc1oc2c(NC(=O)c3c(Cl)cccc3Cl)cccc2c1C(C)(C)O` here?
Its Potency is “inactive”.

How did the Potency turn out when `CC(C)=CC=O` was run?
Its Potency is “inactive”.

How did the Potency turn out when `NC(=O)c1ccccc1C(N)=O` was run?
The Potency was “inactive”.

Which Potency does the source give for `CC[N+](CC)(CC)CCOc1ccc(/C=C/c2ccccc2)cc1` here?
Its Potency is “inactive”.

How did the Potency turn out when `OCc1c[nH]c2ccccc12` was run?
The Potency was 3.1 nM (active).

With `O=C(O)c1cc(C(=O)O)cc(C(=O)O)c1` as the compound, how does the Potency read?
Its Potency is “inactive”.

`C=CC(C)(C)CC(=O)OC` was tested. Which Potency did it give?
Its Potency is “inactive”.

How did the Potency turn out when `C=Cc1ccc(OC(C)=O)cc1` was run?
Its Potency is “inactive”.

With `COc1cc(N)ccc1C` as the compound, how does the Potency read?
Its Potency is “inactive”.

How did the Potency turn out when `O=C1Nc2ccc(Cl)cc2[C@@](C#CC2CC2)(C(F)(F)F)O1` was run?
The Potency was “inactive”.

For `Cc1ncc(COP(=O)(O)O)c(C=O)c1O`, which Potency is on record?
The Potency was “inactive”.

With `CC(C)CCC(=O)CCC(C)C` as the compound, how does the Potency read?
The Potency was “inactive”.

With `COC(=O)C1=C(C)NC(C)=C(C(=O)OCC(C)=O)C1c1ccccc1[N+](=O)[O-]` (stereo not given) as the compound, how does the Potency read?
Its Potency is “inactive”.

Which Potency does the source give for `CC(C)Nc1ccc(NC(C)C)c2c1C(=O)c1ccccc1C2=O` here?
Its Potency is “inactive”.

How did the Potency turn out when `OC(CCN1CCCCC1)(c1ccccc1)C1CC2C=CC1C2` (stereo not given) was run?
The Potency was “inactive”.

With `CCCCOCCOCCOCc1cc2c(cc1CCC)OCO2` as the compound, how does the Potency read?
The Potency was “inactive”.

How did the Potency turn out when `CCCCCC` was run?
The Potency was “inactive”.

How did the Potency turn out when `CC(=O)/C(C)=C/C1C(C)=CCCC1(C)C` (stereo not given) was run?
The Potency was “inactive”.

For `C=C(C)[C@@H]1CC=C(C)CC1`, which Potency is on record?
Its Potency is “inactive”.

With `Nc1c(I)cc(I)c(C(=O)N(CCC(=O)O)c2ccccc2)c1I` as the compound, how does the Potency read?
Its Potency is “inactive”.

Which Potency does the source give for `Cc1c(N)c(=O)n(-c2ccccc2)n1C` here?
Its Potency is “inactive”.

With `C(=C(c1ccccc1)c1ccccc1)c1ccccc1` as the compound, how does the Potency read?
The Potency was “inactive”.

How did the Potency turn out when `CCN=C1C=CC(=C(c2ccc(N(CC)CC)cc2)c2ccc(N(CC)CC)cc2)c2ccccc21` was run?
Its Potency is “inactive”.

For `CO/N=C1\CN(c2nc3c(cc2F)c(=O)c(C(=O)O)cn3C2CC2)CC1CN` (stereo not given), which Potency is on record?
Its Potency is “inactive”.

How did the Potency turn out when `C=CC(=O)OCCOc1ccccc1` was run?
The Potency was “inactive”.

With `CC1(C)C(=O)N(Br)C(=O)N1Br` as the compound, how does the Potency read?
The Potency was “inactive”.

For `COc1ccc(-c2ccc3cc(C(=O)O)ccc3c2)cc1C12CC3CC(CC(C3)C1)C2`, which Potency is on record?
Its Potency is “inactive”.

With `CCC[Si](OC)(OC)OC` as the compound, how does the Potency read?
The Potency was “inactive”.
